{
  "source": "the supplement of paper PMC6518042",
  "note": "Unmarked numbers belong to inactive results.",
  "data": [
    {"test_system": "Pectobacterium parmentieri SCC3193", "assay": "DuctApe activity index (growth/respiration on compound as sole nutrient source, blank-subtracted) (activity index (0-3)); higher = stronger utilization of the compound, active = 3 or more", "conditions": "nutrient role (plate category): carbon", "experimental": "(§1)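 Biolog Phenotype Microarray plates PM1, PM2A (carbon), PM3 (nitrogen) and PM4 (phosphorus/sulfur) inoculated with P. parmentieri SCC3193 in M9-C minimal salts medium with Biolog dye A, and read in the OmniLog for 46 h. Each well was tested in triplicate and the experiment was run twice. DuctApe computed a blank-subtracted activity index (AV, 0-3) from the mean curves; growth is positive at AV >= 3 and negative at AV <= 2.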", "values": [
      {"smiles": "N[C@@H](Cc1c[nH]cn1)C(=O)O", "note": "[L-Histidine]", "DuctApe activity index": 0},
      {"smiles": "C/C=C/C=C/C(=O)O", "note": "[Sorbic acid]", "DuctApe activity index": 0},
      {"smiles": "O=C(O)/C=C/C(=O)O", "note": "[Fumaric acid]", "DuctApe activity index": "3 (active)"},
      {"smiles": "CC(=O)C(C)=O", "note": "[2,3-Butanedione]", "DuctApe activity index": 0},
      {"smiles": "CC(=O)N[C@H]1[C@H]([C@H](O)[C@H](O)CO)OC(O)(C(=O)O)C[C@@H]1O", "note": "(stereo partly specified) [N-Acetyl-Neuraminic acid]", "DuctApe activity index": 0},
      {"smiles": "O=C(CO)[C@@H](O[C@H]1O[C@H](CO)[C@@H](O)[C@H](O)[C@H]1O)[C@H](O)[C@H](O)CO", "note": "[Turanose]", "DuctApe activity index": 0},
      {"smiles": "OC[C@@H](O)[C@@H](O)[C@H](O)[C@@H](O)CO", "note": "[D-Sorbitol]", "DuctApe activity index": 0},
      {"smiles": "CO[C@@H]1O[C@H](CO)[C@@H](O)[C@H](O)[C@H]1O", "note": "[b-Methyl-D-Glucoside]", "DuctApe activity index": "3 (active)"},
      {"smiles": "N[C@H](CO)C(=O)O", "note": "[D-Serine]", "DuctApe activity index": 0},
      {"smiles": "O=C(O)[C@]1(O)C[C@@H](O)[C@@H](O)[C@H](O)C1", "note": "[Quinic acid]", "DuctApe activity index": 0},
      {"smiles": "OC[C@@H](O)[C@@H](O)CO", "note": "[i-Erythritol]", "DuctApe activity index": 0},
      {"smiles": "O=C(O)c1ccc(O)cc1", "note": "[4-Hydroxybenzoic acid]", "DuctApe activity index": 0},
      {"smiles": "O=C(O)[C@H](O)[C@@H](O)C(=O)O", "note": "[L-Tartaric acid]", "DuctApe activity index": 0},
      {"smiles": "OC[C@H]1O[C@H](O[C@H]2[C@H](O)[C@@H](O)[C@@H](O[C@H]3[C@H](O)[C@@H](O)[C@@H](O)O[C@@H]3CO)O[C@@H]2CO)[C@H](O)[C@@H](O)[C@@H]1O", "note": "[Maltotriose]", "DuctApe activity index": "3 (active)"},
      {"smiles": "OC[C@@H](O)[C@H](O)[C@@H](O)CO", "note": "[Xylitol]", "DuctApe activity index": 0},
      {"smiles": "OC[C@@H](O)C(O)[C@H](O)CO", "note": "[D-Arabitol]", "DuctApe activity index": 0},
      {"smiles": "C[C@H](N)C(=O)NCC(=O)O", "DuctApe activity index": 0},
      {"smiles": "CSCC[C@H](N)C(=O)O", "note": "[L-Methionine]", "DuctApe activity index": 0},
      {"smiles": "CC(N)=O", "note": "[Acetamide]", "DuctApe activity index": 0},
      {"smiles": "OCC1(O)OC[C@@H](O)[C@@H](O)[C@H]1O", "note": "(stereo partly drawn) [D-Psicose]", "DuctApe activity index": "3 (active)"},
      {"smiles": "OCC1OC(O)(CO)C(O)C1O", "note": "[D-Fructose]", "DuctApe activity index": "3 (active)"},
      {"smiles": "O=C(O)CCC(=O)C(=O)O", "note": "[a-Ketoglutaric acid]", "DuctApe activity index": 0},
      {"smiles": "O=C(O)C[C@H](O)C(=O)O", "note": "[L-Malic acid]", "DuctApe activity index": "3 (active)"},
      {"smiles": "N[C@@H](CCO)C(=O)O", "note": "[L-Homoserine]", "DuctApe activity index": 0}
    ]},
    {"test_system": "Pectobacterium parmentieri SCC3193", "assay": "DuctApe activity index (growth/respiration on compound as sole nutrient source, blank-subtracted) (activity index (0-3)); higher = stronger utilization of the compound, active = 3 or more", "conditions": "nutrient role (plate category): nitrogen", "experimental": "as §1", "values": [
      {"smiles": "N[C@@H](Cc1c[nH]cn1)C(=O)O", "note": "[L-Histidine]", "DuctApe activity index": 0},
      {"smiles": "CC(C)[C@@H](N)C(=O)O", "note": "[D-Valine]", "DuctApe activity index": 0},
      {"smiles": "N[C@H](CO)C(=O)O", "note": "[D-Serine]", "DuctApe activity index": 0},
      {"smiles": "NCCCCN=C(N)N", "note": "[Agmatine]", "DuctApe activity index": 0},
      {"smiles": "C[C@H](N)C(=O)NCC(=O)O", "DuctApe activity index": 0},
      {"smiles": "CSCC[C@H](N)C(=O)O", "note": "[L-Methionine]", "DuctApe activity index": 0},
      {"smiles": "CC(N)=O", "note": "[Acetamide]", "DuctApe activity index": 0},
      {"smiles": "NCCCC[C@@H](N)C(=O)O", "note": "[D-Lysine]", "DuctApe activity index": 0},
      {"smiles": "CCCCN", "note": "[N-Butylamine]", "DuctApe activity index": 0},
      {"smiles": "N[C@@H](CCO)C(=O)O", "note": "[L-Homoserine]", "DuctApe activity index": 0}
    ]},
    {"test_system": "Pectobacterium parmentieri SCC3193", "assay": "DuctApe activity index (growth/respiration on compound as sole nutrient source, blank-subtracted) (activity index (0-3)); higher = stronger utilization of the compound, active = 3 or more", "conditions": "nutrient role (plate category): phosphate & sulphur", "experimental": "as §1", "values": [
      {"smiles": "O=S(=O)(O)SSS(=O)(=O)O", "note": "[Tetrathionate]", "DuctApe activity index": 1},
      {"smiles": "Cc1cn([C@H]2C[C@H](O)[C@@H](COP(=O)(O)O)O2)c(=O)[nH]c1=O", "note": "[Thymidine 5`-Monophosphate]", "DuctApe activity index": 2},
      {"smiles": "N[C@@H](CSC[C@H](N)C(=O)O)C(=O)O", "note": "[Lanthionine]", "DuctApe activity index": 1},
      {"smiles": "CSCC[C@H](N)C(=O)O", "note": "[L-Methionine]", "DuctApe activity index": 1},
      {"smiles": "NCCOP(=O)(O)O", "note": "[O-Phosphoryl-Ethanolamine]", "DuctApe activity index": 1},
      {"smiles": "O=C(O)C(CO)OP(=O)(O)O", "note": "[D-2-Phospho-Glyceric acid]", "DuctApe activity index": 2},
      {"smiles": "O=S(=O)(O)CCO", "note": "[2-Hydroxyethane Sulfonic acid]", "DuctApe activity index": 1}
    ]}
  ]
}
